Source: PubChem (National Center for Advancing Translational Sciences (NCATS))
FLuc modulator = firefly luciferase modulation, counter-screen for miR-21 project; P08659; purified FLuc, Km substrates, luminescence inhibition; Potency, µM (highest dose often 57.5 µM), for the others: at the top dose activity change, negative = inhibition, usual class: inhibitors; 360,000 tested, 6.9% active;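 note: plate controls were vehicle for no effect and reference inhibitor for full effect; nearly all actives have a fitted effect of over 55% in size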
Target sequence (P08659 whole entry, looked up): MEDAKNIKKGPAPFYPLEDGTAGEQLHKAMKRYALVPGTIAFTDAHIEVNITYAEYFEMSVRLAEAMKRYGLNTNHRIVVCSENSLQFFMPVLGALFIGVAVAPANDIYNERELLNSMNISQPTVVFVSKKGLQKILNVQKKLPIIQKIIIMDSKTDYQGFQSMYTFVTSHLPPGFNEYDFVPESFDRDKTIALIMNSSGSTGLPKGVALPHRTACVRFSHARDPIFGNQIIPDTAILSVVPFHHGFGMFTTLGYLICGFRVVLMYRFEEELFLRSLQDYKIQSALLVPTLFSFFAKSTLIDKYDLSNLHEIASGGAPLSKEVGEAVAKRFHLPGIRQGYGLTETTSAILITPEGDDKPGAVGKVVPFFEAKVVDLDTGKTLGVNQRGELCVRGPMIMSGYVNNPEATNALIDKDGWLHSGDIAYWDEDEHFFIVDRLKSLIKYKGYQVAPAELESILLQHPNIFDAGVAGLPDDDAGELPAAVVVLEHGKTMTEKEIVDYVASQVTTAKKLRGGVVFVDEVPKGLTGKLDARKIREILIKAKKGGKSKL
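Biochemical qHTS of compounds, final roughly 60 µM downward over six points, against 10 nM purified firefly luciferase using Km concentrations of substrates (10 uM D-luciferin, 10 uM ATP) in Tris acetate pH 7.5 buffer; luminescence output.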
ELG1 genotoxic = inducers of genotoxicity in HEK293T ELG1-luciferase cells | AID 504466 | HEK293T ELG1-luciferase reporter, luminescence, 16 h | Potency, µM (top dose mostly 46 µM), for inactives: top-dose activity change, positive = activation, usual class: activators | 330,000 tested, 1.3% active; note: % of control where 0% means no effect; nearly all actives have a fitted effect of over 60% in size
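HEK293T cells expressing luciferase-tagged ELG1 were exposed to compound or DMSO vehicle for 16 hr at 37 °C and 5% CO2. Luciferase activity was then measured with ONE-Glo after 30 min at room temperature.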
SMN2 splice enh = increases expression of the SMN2 splice variant | HEK293 SMN2-luciferase splicing reporter, luminescence, 30-36 h | Potency, µM (series often up to 46.1 µM), inactives show top-dose activity change, positive = activation, most hits filed as activators | 210,000 tested, 2.8% active | AID 1458; note: % of control where 0% means no effect; nearly all actives have a fitted effect of over 55% in size
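HEK293 cells carry an SMN2 […]–luciferase reporter in which exon 7 inclusion puts luciferase in frame. Cells were plated 10-12 h before compound addition, then incubated 30-36 h at 37C. ONE-Glo luminescence was read; sodium butyrate at 4.5 mM final served as control.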
ELG1 repair inh = ELG1-dependent DNA repair inhibition; HEK293T ELG1-luciferase reporter, luminescence, 16 h; DNA damage induced by 5-fluorouridine; Potency, µM (titrated, usually from 46.1 µM), for inactives: at the highest dose activity change, negative = inhibition, most hits filed as inhibitors; 330,000 tested, 2.3% active; AID 504467; note: % is set by controls: 0 for no effect and ±100 for the full control effect; nearly all actives have a fitted effect of over 55% in size
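Step one: seed 2,000 cells per well. Step two: pin-transfer compound or DMSO alongside 5-fluorouridine. Step three: incubate 16 hr, 37 °C, 5% CO2. Step four: add ONE-Glo, wait 30 min, read luminescence.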
Rab9 prom act = activators of Rab9 promoter; AID 485297; 320,000 tested, 2.8% active; Potency, µM (highest dose often 9.22 µM), without a hit: at the highest dose activation, negative = inhibition, most hits filed as activators; Huh7 Rab9 promoter-luciferase reporter, luminescence, 24 h; note: % of control where 0% means no effect; nearly all actives have a fitted effect of over 60% in size
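Luminescence read-out: Huh7 cells stably expressing Rab9-luciferase, treated 24 h with compound at 37 °C, then lysed with luciferase reagent for 10 min at ambient before reading.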
NPC1 promoter act = NPC1 promoter activation. Huh7 NPC1 promoter luciferase reporter, 24 h. Potency, µM (doses to about 9.22 µM), for inactives: top-dose activation, hits mostly activators. 320,000 tested, 2.4% active. AID 485313; note: % of control where 0% means no effect; nearly all actives have a fitted effect of over 60% in size
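Quantitative HTS used a cell-based reporter: Huh7 cells stably bearing the NPC1 promoter upstream of luciferase were treated with compounds for 24 h, and promoter activation was read as luminescence.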
Numbers without * were called inactive; ? = inconclusive; nt = no result given; [ ] = another dose, or the depositor's remark. An excerpt weighted towards active compounds, which were near 9.4% of everything screened. Calls come from the whole dose curve; as a rule, active = well fitted curve in the direction sought with a large enough effect; inconclusive = small, poorly fitted or top-dose-only effect, or another doubt; inactive = no such curve, though single readings can be large; an effect the other way counts as inactive or inconclusive. Potency is the fitted concentration of half-maximal effect.

SMILES	FLuc modulator	ELG1 genotoxic	SMN2 splice enh	ELG1 repair inh	Rab9 prom act	NPC1 promoter act
COc1ccccc1OCC(=O)N(Cc1ccco1)Cc1ccccc1F	-14%	nt	-8%	nt	nt	nt
CC(C)c1ccc(Nc2nc(CC(=O)O)cs2)cc1	2.1µM*	?	nt	?	1.4µM*	1.3µM*
CC(=O)c1sc(NC(=O)c2ccc(F)c(F)c2)nc1C	?	16µM*	1%	?	3.2µM*	?
COc1cc2ncnc(NCCc3ccccc3)c2cc1OC	-7%	-11%	-19%	?	-14%	-5%
COc1ccc(N2CCN(S(=O)(=O)CCNC(=O)c3ccc(OC(C)C)cc3)CC2)cc1	-1%	nt	nt	nt	nt	nt
O=C(COC(=O)c1ccc2c(c1)OCO2)Nc1ccccc1OC(F)F	nt	0%	nt	-12%	nt	nt
Cc1c(C)c2cc(Cl)c(OCC(=O)NC3CC(C)(C)NC(C)(C)C3)cc2oc1=O	2%	?	nt	?	-2%	-3%
CC(=O)Nc1ccc(SCC(=O)O)cc1	1%	-1%	4%	1%	3%	-5%
CC1(C)Cc2nc3sc4c(SCC(=O)NCc5ccco5)ncnc4c3cc2CO1	5.4µM*	2.1µM*	?	?	?	-2%
CC(=O)Nc1ccccc1C(F)(F)F	-1%	-1%	nt	15%	-1%	-4%
CC(C)(C)N1C(=O)c2ccc(C(=O)Nc3nccs3)cc2C1=O	3.4µM*	?	16%	?	2.8µM*	3.5µM*
CC(=O)Nc1sc(N/N=C/c2ccc(N(C)C)cc2)nc1-c1ccc(C)cc1	6.7µM*	?	nt	?	24%	24%
Cc1nn(C(=O)c2ccc(Cl)cc2)c(C)c1S(=O)(=O)N1CCOCC1	-18%	nt	nt	nt	nt	nt
COc1cccc(/C=N/NC(=O)c2cnccn2)c1	12µM*	14%	17%	?	11%	16%
Cn1c(SCC(=O)N2CCOCC2)ncc(C(=O)Nc2ccc(F)cc2)c1=O	-10%	nt	nt	nt	nt	nt
Cn1cccc1C(=O)N1CCC2(CCCN(c3ccccc3)C2)CC1	nt	nt	-12%	nt	nt	nt
CCN(c1ccccc1)S(=O)(=O)c1ccc(Cl)c(NC(=O)CNCc2ccccc2OC)c1	nt	-13%	nt	18µM*	nt	nt
Cc1cccc(CN2CCN(CC(=O)Nc3c(C)cccc3C)S2(=O)=O)c1	5%	nt	nt	nt	nt	nt
CC(C)OC(=O)c1cc2c(ccn2-c2ccc(F)cc2)n1CC(=O)N1CCN(C(=O)c2ccco2)CC1	-1%	-11%	nt	8.2µM*	-6%	-1%
CSCC(=O)Nc1nc(-c2ccc3c(c2)OCCO3)cs1	11µM*	14%	11µM*	?	2.8µM*	3.2µM*
CCc1ccc(CNC(=O)Cc2ccc(NC(=O)C3=C(C)OCCS3)cc2)cc1	2.4µM*	?	nt	?	10%	?
COc1ccc(N2CC(c3nc(-c4ccccc4C)no3)CC2=O)cc1Cl (configuration not stated)	5%	nt	nt	nt	nt	nt
CCOc1ccc(CCNC(=O)c2ccc(CS(=O)Cc3cccc(Cl)c3)o2)cc1 (configuration not stated)	17µM*	-4%	nt	-12%	-1%	-4%
COc1ccc(C(=O)O/N=C(\N)c2ccccc2Cl)cc1OC	?	?	nt	?	-2%	-1%
O=C(NC(=S)Nc1ccccn1)c1cncc(Br)c1	15µM*	11%	-25%	?	?	?
SMILES	FLuc modulator	ELG1 genotoxic	SMN2 splice enh	ELG1 repair inh	Rab9 prom act	NPC1 promoter act
Cc1ccc(C(=O)Oc2cc(-c3ccccc3)no2)cc1	-4%	0%	4%	2%	0%	-3%
COc1ccc2nc3sc(C(=O)N4CCN(c5ccc(F)cc5)CC4)cc3cc2c1	-1%	nt	2%	nt	nt	nt
Cc1ccc(N/N=C(\C#N)C(N)=S)cc1C	?	-5%	-2%	?	1%	5%
COc1ccc(C(=O)Nc2ccc(C3=NNC(=O)CC3C)cc2NC(=O)c2ccc(OC)cc2)cc1 (configuration not stated)	-2%	-13%	?	16µM*	3%	-6%
Cc1cccc(NC(=O)C2CCN(S(=O)(=O)c3ccc(F)cc3)CC2)c1C	-11%	nt	-17%	nt	nt	nt
O=C(Cn1cnc2ccccc2c1=O)NCCC(=O)Nc1ccc2c(c1)OCCO2	-1%	2%	3%	14%	-9%	11%
CCN(c1ncnc2c1cnn2-c1cccc(Cl)c1)C1CCCCC1	3.8µM*	nt	nt	nt	nt	nt
O=C(N/N=C/C(Cl)=C/c1ccccc1)c1ccccc1F	12µM*	?	nt	?	?	?
CCOC(=O)c1c(C)[nH]c(N=Nc2cc(C(=O)O)cc(C(=O)O)c2)c1C	17µM*	2%	nt	17%	8%	-2%
COc1ccc(OC)c(C2CC(=O)Nc3ccc4ccccc4c32)c1 (configuration not stated)	-13%	nt	1%	nt	nt	nt
O=C(Nc1ccccc1)Nc1ccc(Br)cc1F	?	14%	13µM*	?	?	?
Cc1nc(-c2ccccc2)cc(=O)[nH]1	2%	3%	2%	1%	-2%	3%
O=C(COc1ncnc2cc(Cl)ccc12)c1ccc2c(c1)OCCO2	1.9µM*	?	nt	?	0.63µM*	3.2µM*
O=C(NCCc1ccccc1C(F)(F)F)C1CCC(=O)N(C2CC2)C1 (configuration not stated)	-1%	1%	nt	-5%	-3%	-3%
CCCn1c(-c2cc(OC)c(OC)c(OC)c2)nc2nc3ccccc3nc21	2%	-2%	?	16µM*	1%	-8%
O=[N+]([O-])c1cccc(/C=N/N2CCN(c3ccccn3)CC2)c1	?	17%	nt	?	3.2µM*	?
Brc1ccc(-c2nc(-c3ccncc3)no2)cc1	2.4µM*	?	nt	?	3.2µM*	2.2µM*
CC(C)(C)c1nc(NC(=O)Nc2ccccc2)sc1Br	19µM*	-5%	-3%	?	?	28%
COc1ccccc1NC(=O)CN1CC(=O)Nc2ccccc21	1%	4%	8%	2%	-2%	-4%
